Experimental data as given in PubChem BioAssay AID602447 (National Center for Advancing Translational Sciences (NCATS), 2012).
Inconclusive results are not listed. The source made the active and inactive calls. No rule for the calls is given here.

Target: Beta-2 adrenergic receptor (Homo sapiens) (UniProt P07550)
Assay: qHTS for antagonists of the Thyroid Stimulation Hormone Receptor: Hit Validation with Beta-2 Adrenergic Receptor
Details: B2AR-expressing cells, cAMP HTRF, antagonist counterscreen; stronger effect = higher value
Text: The thyroid-stimulating hormone receptor (TSHR) is a member of the 7 trans-membrane-spanning receptor (7TMR) family of cell surface receptors. TSHR-mediated hyperthyroidism is important in thyroid pathology. The development of small molecule antagonists of TSHR may lead to therapeutic approaches for TSHR-mediated hyperthyroidism caused by constitutively activating mutations or stimulating auto-antibodies associated with Graves' disease. Graves' disease is the leading cause of hyperthyroidism and is caused by autoantibodies that stimulate TSHR (TsAbs) causing thyroid growth and unregulated overproduction of thyroid hormones and existing treatments have liabilities (agranulocytosis). In addition, TSHRs are known to be expressed in multiple extrathyroidal tissues including bone, brain, kidney, testis, fat and cells of the immune system but the role of the TSHR in these tissues is not clear. Therefore, TSHR antagonists/inverse agonists could be used as probes of extrathyroidal TSHR function. Finally, TSHR inverse agonists, which are a subclass of antagonists that inhibit agonist-independent (or basal or constitutive) TSHR signaling, could be used to inhibit TSH-independent signaling in patients with recurrent or metastatic thyroid cancer who are receiving thyroid hormone to suppress TSH. […]

Chain of Beta-2 adrenergic receptor (Homo sapiens) (P07550 whole entry, looked up): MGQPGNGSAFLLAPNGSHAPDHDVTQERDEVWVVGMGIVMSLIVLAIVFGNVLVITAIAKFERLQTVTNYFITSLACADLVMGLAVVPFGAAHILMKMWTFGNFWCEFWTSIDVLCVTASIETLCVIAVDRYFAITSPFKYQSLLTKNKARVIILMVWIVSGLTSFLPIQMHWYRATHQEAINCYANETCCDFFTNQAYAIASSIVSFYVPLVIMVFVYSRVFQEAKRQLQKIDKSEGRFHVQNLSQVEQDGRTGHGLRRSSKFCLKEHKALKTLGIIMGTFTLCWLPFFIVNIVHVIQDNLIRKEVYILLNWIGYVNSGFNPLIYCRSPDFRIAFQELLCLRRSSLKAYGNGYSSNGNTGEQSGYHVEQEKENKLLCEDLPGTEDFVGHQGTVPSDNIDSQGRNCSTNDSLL

## N#CC(C#N)=NNc1ccc(-n2ccc(C(F)(F)F)n2)cc1
  max inhibition: 91.9% (active)
